HEK293 tox: Cytotoxic Profiling in HEK 293 Cell Line of Diverse Libraries Using Quantitative High-Throughput Screening; 94,000 compounds, 6.6% hits; Potency, µM (series often up to 115 µM), without a hit: at the highest dose activity change, negative = cytotoxicity, most hits filed as inhibitors; HEK 293 viability, ATP luminescence (CellTiter-Glo), 48-72 h; further: nearly all actives have a fitted effect of over 60% in size
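Pintool-delivered compounds were incubated with HEK 293 cells (250 cells/well) at 37 degree Celsius for 48 or 72 hr. ATP-dependent luminescence (CellTiter-Glo) then reported remaining viable cells.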
Luciferase inh: Firefly luciferase inhibition profiling of diverse chemical library using quantitative high-throughput screening; purified P. pyralis luciferase, luminescence, biochemical; Potency, µM (series often up to 115 µM), usual class: inhibitors; 76,000 compounds, 2.5% hits; Luciferin 4-monooxygenase (Photinus pyralis), P08659; AID 1347043, 2019; further: nearly all actives have a fitted effect of over 65% in size
Target sequence (P08659 whole entry, looked up): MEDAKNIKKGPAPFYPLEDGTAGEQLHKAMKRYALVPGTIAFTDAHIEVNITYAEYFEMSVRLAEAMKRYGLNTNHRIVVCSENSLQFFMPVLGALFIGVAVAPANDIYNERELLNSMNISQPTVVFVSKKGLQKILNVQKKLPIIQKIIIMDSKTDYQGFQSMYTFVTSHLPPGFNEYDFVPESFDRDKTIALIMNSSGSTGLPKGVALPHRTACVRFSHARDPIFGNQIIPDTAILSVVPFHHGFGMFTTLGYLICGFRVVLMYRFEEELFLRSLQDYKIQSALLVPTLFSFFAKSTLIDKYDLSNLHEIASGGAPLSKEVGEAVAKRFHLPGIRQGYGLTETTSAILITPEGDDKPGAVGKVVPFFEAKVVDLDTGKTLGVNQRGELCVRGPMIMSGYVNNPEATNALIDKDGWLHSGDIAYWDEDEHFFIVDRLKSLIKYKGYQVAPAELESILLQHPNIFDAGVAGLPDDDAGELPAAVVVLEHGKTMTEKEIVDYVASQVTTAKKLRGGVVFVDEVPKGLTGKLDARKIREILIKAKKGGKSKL
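FLuc 10nM, D-luciferin 10uM, ATP 10uM, Mg acetate 10mM, Tris acetate pH 7.5, Tween/BSA; cpd qHTS; enzyme added last; CCD luminescence.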
GPT2 inhibitor: Primary qHTS assay for inhibitors of Glutamate pyruvate transaminase 2 (GPT2); AID 1671188, 2021; 100,000 compounds, 0.25% hits; Potency, µM (doses to about 57.7 µM), without a hit: at the top dose activity change, negative = inhibition, hits mostly inhibitors; Alanine aminotransferase 2 (Homo sapiens), Q8TD30; Recombinant GPT2, coupled pyruvate oxidase/HRP Amplex Red fluorescence; further: nearly all actives have a fitted effect of over 60% in size
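Inhibition is scored from Amplex Red fluorescence generated when pyruvate oxidase and HRP act on pyruvate released by GPT2. Reactions contain 10ng/uL enzyme, 250uM a-KG and 2mM L-alanine and run 30 min at room temperature.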
3T3 cytotox: Cytotoxic Profiling in NIH 3T3 Cell Line of Diverse Libraries Using Quantitative High-Throughput Screening. NIH 3T3 viability, CellTiter-Glo ATP luminescence, 48-72 h. Potency, µM (series often up to 96.7 µM), inactives show top-dose activity change, negative = cytotoxicity, actives largely listed as inhibitors. 94,000 compounds, 4.3% hits; further: nearly all actives have a fitted effect of over 55% in size
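Luminescent ATP readout (CellTiter-Glo, 10 min RT) after 48 or 72 hr compound exposure of NIH 3T3 cells seeded at 400 cells/well in 1536-well format; quantitative HTS.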
NPR1 antag: Natriuretic polypeptide receptor (hNpr1) antagonism - Primary qHTS. Atrial natriuretic peptide receptor 1 (Homo sapiens), P16066. HEK293 hNpr1 GloSensor cGMP, ANP-stimulated luminescence. Potency, µM (highest dose often 46.3 µM), inactives show at the top dose activity change, negative = inhibition, most hits filed as inhibitors. 76,000 compounds, 1.6% hits. AID 1347048, 2019; calls by dose curve; further: nearly all actives have a fitted effect of over 60% in size
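HEK293 cells stably expressing human Npr1 and cGMP GloSensor pGS-40F, loaded 2 h with 2% GloSensor reagent, given compound 30 min at room temperature. Luminescence read before and 20 min after 0.1 nM hNppA.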
* = called active by the depositor; i = inactive; u = inconclusive; x = no result shown; ! = a repeat was not active; [ ] = dose if it differs, or a comment. Shown are actives, neighbours in structure and some others; about 10% of the full set was active somewhere. Unless noted, the call rests on the fitted dose curve; in most records, active means well fitted curve in the direction sought with a large enough effect; inconclusive means small, poorly fitted or top-dose-only effect, or another doubt; inactive means no such curve, though single readings can be large; an effect the other way counts as inactive or inconclusive. On the % scale 0 is the no-effect control and ±100 the full control effect; potency means the concentration at half of the fitted maximal effect.

SMILES | HEK293 tox | Luciferase inh | GPT2 inhibitor | 3T3 cytotox | NPR1 antag
O=C(c1ccc(-c2ncc3cnc(C4=CCOCC4)cn23)cc1)N1CC[S+](=O)([O-])CC1 | 1%[172 µM] | i | 2%[88.5 µM] | u | 5%[70.6 µM]
C[S+](=O)([O-])CCn1ncc2cc(OCC3CCN(c4ncccn4)CC3)ccc21 | u | 45µM* | -7%[88.5 µM] | -5%[138 µM] | u
CN1C(=O)C2(CCN(C(=O)c3cccc(Br)c3)C2)c2ccccc21 (stereo not drawn) | 35µM* | i | i | u | -15%
Cc1nn(-c2ccccn2)c(C)c1[C@@H]1C=C[C@@H](NC(=O)NC(C)C)C1 | -24%[172 µM] | u | -18%[88.5 µM] | u | 1%[70.6 µM]
COc1ccc(N2CCN(c3nc(C(=O)NCc4ccco4)cs3)CC2)cc1 | u | i | u | u | -25%
O=C1[C@@H]2C[C@@H](CN2CC2CC2)Oc2ccccc2N1Cc1cccnc1 | u | i | 0%[88.5 µM] | -23%[174 µM] | -17%[70.6 µM]
CCN1C(=O)C2(CCN(C(=O)C3CCCCC3)CC2)c2ccccc21 | u | i | -4% | -18% | 4%
O=C1COc2ccc(-c3cccc(O)c3)nc2CN1CCOc1ccccc1 | 100µM* | i | -35%[88.5 µM] | u | u
O=C(Nc1ccc2ncnc(N3CCCCC3)c2c1)c1ccsc1 | 40µM* | i | u | 25µM* | -20%
O=C(COc1ccccc1)N1CCOc2ccc(CN3CCc4ccccc4C3)cc2C1 | 32µM* | i | i | u | u
CCOC(=O)c1cccc(NC(=O)c2ccc3c(c2)N(CC)C2CCCCCN2C3=O)c1 (stereo not drawn) | u | i | -2% | 20µM* | -24%
COc1ccccc1NC(=O)N1CC(C(=O)NCC2CC2)CC(c2ccccc2)C1 (stereo not drawn) | u | i | i | -22% | -18%
COc1ccccc1-c1ccc(CN2CCCCC2C(=O)NCc2ccccc2F)cc1 (stereo not drawn) | 40µM* | x | x | u | x
COc1cccc(CC(=O)N2CCC3(CC2)CC(Cc2nc(-c4ccncc4)no2)CCO3)c1 (stereo not drawn) | 40µM* | i | -2% | u | u
COCC1CCN(Cc2cc3ccc(OC)cc3nc2-c2cccc(C)c2)C1 (stereo not drawn) | u | u | i | u | 2%
CNC(=O)c1cc(C)nc2onc(C3CCCN(C(=O)OC)C3)c12 (stereo not drawn) | 0% | x | x | -11% | x
NC(=O)[C@@H]1CN(C(=O)c2ccoc2)C[C@H]1COc1ccccc1 | 1% | i | i | -9% | -3%
COc1ccc(CNC(=O)O[C@H]2COCCN(c3nc4ccccc4s3)C2)cc1 | 89µM* | i | 1%[88.5 µM] | u | -1%[70.6 µM]
O=C(NCC(F)(F)F)c1cc(-c2cccc(C(F)(F)F)c2)c2cccn2n1 | 35µM* | x | i | u | x
O=C(C1CCCN1[S+](=O)([O-])c1cccc(C(F)(F)F)c1)N1CCC(c2nc3ccncc3[nH]2)C1 (stereo not drawn) | -7% | x | 3% | i | x
CCCc1nnc([C@H]2CCN(C(=O)c3ccccc3)C2)o1 | -21%[230 µM] | i | i | -12%[174 µM] | 0%[70.6 µM]
O=C(c1ccc(Cl)cc1)N1CC2(CCCN(Cc3cccnc3)C2)Cc2ccccc21 (stereo not drawn) | 40µM* | x | -1% | u | x
COC(=O)c1ccccc1Nc1nc(-c2ccccc2)no1 | 10% | 14µM* | u | i | -9%
Cc1ccc(C(=O)NC2CCN(c3cc(-c4cccs4)[nH]n3)CC2)c(C)c1 | u | i | i | 32µM* | 0%

Source: PubChem
